Most compounds without a hit are left out; they make up all but 4% or so of the library.
HIF-2a block: HIF-2a inhibition; 786-0 RCC cells HIF-2a reporter, luciferase luminescence, overnight; inhibition, % at 18.8 µM; 360,000 tested, 0.72% active; AID 624352;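 active = inhibition of the luminescence signal of 40% or more relative to plate controls, in a single-dose primary screen at 18.75 µM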
TWEAK-Fn14 inh: TWEAK-Fn14 signaling inhibition; TWEAK-stimulated Fn14 reporter cells, luciferase luminescence, 8 h; 360,000 tested, 2% active; inhibition, % at 10 µM; AID 1159606; in the data active = inhibition above about 50%
LMP1 NFkB inh: reduces LMP1-driven NF-kappaB luciferase signal; LMP1-induced NF-kappaB luciferase reporter cells, luminescence; AID 504558; 350,000 tested, 0.69% active; inhibition, % at 12.5 µM; in the data active = inhibition above about 41%;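 also: 0% = neutral control wells and 100% = reference inhibitor control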
TROY NFkB inh: TROY signaling inhibition; inhibition, % at 10 µM; Q293 LMP1-TROYcd NF-kB luciferase reporter, 4 h; 360,000 tested, 0.98% active;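 active = compounds whose plate-normalised and pattern-corrected inhibition of the luciferase reporter signal at the single screening dose is 50% or more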
Peg3 prom inh: Peg3 promoter activity inhibition. HeLa PEG-Prom luciferase reporter, luminescence, overnight. inhibition, % at 20 µM. 360,000 tested, 1.7% active. AID 588405;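 active = inhibition of at least 50% at 20 µM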
TRPM1 prom inh: inhibitors of MITF-driven TRPM1 promoter in melanoma cells | 330,000 tested, 0.83% active | SK-MEL-5 TRPM1 promoter luciferase, 24 h | inhibition, % at 12.5 µM;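 active = mean inhibition across replicates of 60% or more, whatever share of single replicates reaches that level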
An asterisk follows results filed as active; ? = inconclusive; nt = no result shown.

SMILES | HIF-2a block | TWEAK-Fn14 inh | LMP1 NFkB inh | TROY NFkB inh | Peg3 prom inh | TRPM1 prom inh
N#CC(C#N)=C1SC(=Nc2ccccc2)C(=Nc2ccccc2)N1c1ccccc1 | -66 | 27 | -4 | -55 | 89* | -2
Cn1c(NCC(O)CO)nc2c1c(=O)n(Cc1ccc(Cl)c(Cl)c1)c(=O)n2C (stereo not given) | 16 | 10 | -3 | 5 | 24 | -1
O=C(CCCCCNc1nc(=S)[nH]c2ccccc12)N1CCN(c2ccccn2)CC1 | 7 | 23 | 9 | 38 | 56* | -11
CC1CCCC(C)N1C(=O)COC(=O)c1n[nH]c(=O)c2ccccc12 (stereo not given) | 7 | 1 | 3 | -5 | 4 | 5
Cc1ccc(-c2cnc(-c3ccncc3)o2)cc1 | -239 | -16 | -15 | -39 | -240 | -43
CCN(CC(=O)Nc1ccc(OC)cc1)C(=O)c1ccc2c(c1)NC(=O)C(C)S2 (stereo not given) | -18 | -4 | 11 | -2 | -10 | -10
Cc1cccc(NC2=C/C(=N/S(=O)(=O)c3cccs3)c3ccccc3C2=O)c1 | 7 | 97* | -2 | 32 | 45 | 102*
Cc1ccc(NC(=O)c2cccc(S(=O)(=O)N(C)c3ccccc3)c2)cc1S(=O)(=O)N1CCOCC1 | 18 | 54* | 10 | 20 | 29 | 8
CC(/C=N\N1CCN(c2ccc(Cl)cc2)CC1)=C\c1ccccc1 | 20 | -6 | 4 | 62* | 1 | 11
Cc1cc(CSc2ccccc2)ccc1NC(=O)c1ccc(CN2CCOCC2)cc1 | 4 | 52* | 35 | 24 | 13 | 12
CC(CN1CCCCC1)OC(=O)c1ccc2c(c1)OCO2 (stereo not given) | -21 | 10 | 43* | -28 | 0 | 11
O=S(=O)(NC1CC1)c1ccc(Cl)cc1F | 10 | 99* | -9 | 2 | 8 | 10
COc1ccc(/C=C2\SC(=S)N(NC(=O)c3csc4c3CCCC4)C2=O)cc1 | 21 | -8 | -10 | 1 | 12 | 1
O=C1C=Cc2cccc3ccc(O)c1c23 | 23 | 12 | 44* | 18 | 33 | 8
COc1ccc(C(=O)n2cnc3ccccc32)cc1Br | 2 | 11 | 9 | -9 | 22 | 8
O=C(CCSc1ccc(Cl)c(Cl)c1)NC12CC3CC(CC(C3)C1)C2 | -118 | -8 | -16 | -56 | -75 | -60
O=[N+]([O-])c1cc([N+](=O)[O-])c2oc(-c3ccccc3)c(Br)c2c1O | -16 | 36 | 2 | 69* | 21 | 9
COc1ccccc1C1c2ccc3ccccc3c2Oc2ncn(CCN(C)C)c(=N)c21 (stereo not given) | -2 | -8 | 48* | -6 | 103* | 69*
CC[C@@]1(c2ccccc2OC)ON(c2ccccc2C(F)(F)F)C1=O | 14 | 49 | 9 | 31 | 81* | 52
CCCc1ccc(C(C)NC(=S)NCc2ccc(F)cc2)cc1 (stereo not given) | 17 | 24 | -5 | 56* | 32 | 10
C=CCn1c(SCC(=O)NC2CC2)nc2ccccc2c1=O | -2 | 7 | 1 | -21 | -3 | -3
COc1ccc(N2CCN(c3nc(NCCc4ccc(OC)c(OC)c4)nc(OC)n3)CC2)cc1 | 7 | 38 | 13 | 57* | 67* | 6
NC(CS(=O)O)C(=O)O (stereo not given) | 0 | 2 | 3 | 12 | 6 | -5
CC1CC(C)C[N+](=C2C=C(N3CCCC3)CC(C)(C)C2)C1 (stereo not given) | 4 | 50 | 42* | 19 | 34 | 70*
O=C(/C=C/c1cccc([N+](=O)[O-])c1)c1cccs1 | -3 | 4 | 19 | 20 | 99* | 80*
SMILES | HIF-2a block | TWEAK-Fn14 inh | LMP1 NFkB inh | TROY NFkB inh | Peg3 prom inh | TRPM1 prom inh
O=C(CCc1ccc(O)cc1)c1c(O)cc(O)cc1O | -16 | -3 | 0 | -31 | 1 | -7
Cc1cc(Br)cn2c(Cc3cccc(Cl)c3)c(-c3ccco3)nc12 | -94 | 68* | nt | 3 | nt | nt
Cc1ccc(C(NC(=O)C2CCN(Cc3ccc(Oc4ccccc4)cc3)CC2)c2ccccn2)cc1 (stereo not given) | -12 | 1 | nt | -11 | 30 | nt
Cc1cccc(NS(=O)(=O)c2cccc(C(=O)NCC(c3ccc(F)cc3)N3CCOCC3)c2)c1 (stereo not given) | 12 | 20 | 5 | -7 | 16 | 8
O=C(Cn1ccc2ccccc2c1=O)NCCC(=O)Nc1ccc2c(c1)OCCO2 | 14 | 57* | 21 | 36 | -7 | -20
CCOc1ccc(S(=O)(=O)N(CC)CC(=O)NCc2ccncc2)cc1C | 15 | 25 | 4 | -4 | 15 | 16
CCOc1cc(/C=C/C(=O)Nc2ccc(C(=O)NCCN(CC)CC)cc2)ccc1OCC(C)C | 21 | -28 | -19 | -8 | 104* | 83*
COc1ccc(CCNC(=O)CNCCc2ccc(F)cc2)cc1 | 13 | 15 | 4 | 3 | 2 | -7
CCCCn1c(N)c(N(Cc2ccccc2OC)C(=O)C(C)Oc2cccc(Cl)c2)c(=O)[nH]c1=O (stereo not given) | 21 | 13 | 7 | -15 | 5 | nt
CCOC(=O)c1ccc(Oc2cc(C)nc(Cl)n2)cc1 | -8 | 6 | -1 | -22 | -7 | -3
Cc1cccc(OCCSc2nc(N)cc(N)n2)c1 | -135 | -8 | -8 | -37 | -70 | -34
O=C(Nn1cnnc1)c1ccc(Cl)cc1 | 18 | -5 | -4 | -3 | 5 | 16
Nc1nc2ccccc2n1C(=O)c1ccccc1 | -14 | 78* | ? | 35 | -28 | 1
COc1cccc(NC(=O)CN(C)C(=O)c2ccccc2-c2nc3ccccc3s2)c1 | 4 | -24 | 6 | 21 | 11 | -10
Cc1ccc(-n2cc(CNCCc3ncc(C)[nH]3)c(-c3ccc(F)cc3)n2)cc1 | -54 | -9 | -11 | -5 | 57* | -4
COc1cccc(CNC(=O)C2=Cc3cccc(OC)c3OC2)c1 | 1 | -21 | 4 | 4 | 58* | -1
COc1cc(CNC(C)c2ccccc2)cc(Br)c1OCc1ccccc1 (stereo not given) | 22 | -26 | 7 | 10 | 25 | 3
COc1ccc(C(=O)/C=C/Nc2cccc(O)c2)cc1 | -172 | 52* | -35 | -50 | -82 | -29
Cc1c(C(=O)NCc2ccc3c(c2)OCO3)oc2ccc(S(=O)(=O)N3CCC(C)CC3)cc12 | 21 | 59* | 10 | 17 | 36 | 20
O=C(O)c1cccc2cc(-c3ccccc3)oc(=O)c12 | -3 | -6 | 2 | -21 | -3 | 1
COc1cc(OC)c2c(-c3cccc(-c4ccc(CO)cc4)c3)cc(=O)oc2c1 | 19 | 75* | 10 | 41 | 16 | 77*
CC(C)(C)NC(=O)C1c2ccccc2OCC(=O)N1CCc1ccccc1 (stereo not given) | 21 | 8 | nt | 1 | nt | nt
CC(=O)Nc1ccc(S(=O)(=O)Nc2ccc3[nH]c(=O)[nH]c3c2)cc1 | 7 | 54* | -5 | 19 | 5 | -7
CCCCNC(=O)C1C(c2ccc(OC)cc2)=Nc2ccccc2N1C(=O)Cc1cc(OC)cc(OC)c1 (stereo not given) | -35 | nt | nt | nt | nt | nt
